Data taken from PMC4336329 (PLoS ONE, 2015).
Out of some 310,000 compounds screened, about 14,000 (4.5%) showed an effect of 50% or more. The effect is printed as a negative number. What follows is part of a selection rich in strong results, with near analogues and random picks from the rest.

Target: human ether-à-go-go-related gene (hERG) potassium channel (human, UniProt Q12809)
Assay: primary screen, population patch clamp on CHO cells stably expressing hERG; higher = less effect of the substance
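Further: peak tail current of the secondary pulse compared with the same well before compound.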

human ether-à-go-go-related gene (hERG) potassium channel, sequence (Q12809 whole entry, looked up): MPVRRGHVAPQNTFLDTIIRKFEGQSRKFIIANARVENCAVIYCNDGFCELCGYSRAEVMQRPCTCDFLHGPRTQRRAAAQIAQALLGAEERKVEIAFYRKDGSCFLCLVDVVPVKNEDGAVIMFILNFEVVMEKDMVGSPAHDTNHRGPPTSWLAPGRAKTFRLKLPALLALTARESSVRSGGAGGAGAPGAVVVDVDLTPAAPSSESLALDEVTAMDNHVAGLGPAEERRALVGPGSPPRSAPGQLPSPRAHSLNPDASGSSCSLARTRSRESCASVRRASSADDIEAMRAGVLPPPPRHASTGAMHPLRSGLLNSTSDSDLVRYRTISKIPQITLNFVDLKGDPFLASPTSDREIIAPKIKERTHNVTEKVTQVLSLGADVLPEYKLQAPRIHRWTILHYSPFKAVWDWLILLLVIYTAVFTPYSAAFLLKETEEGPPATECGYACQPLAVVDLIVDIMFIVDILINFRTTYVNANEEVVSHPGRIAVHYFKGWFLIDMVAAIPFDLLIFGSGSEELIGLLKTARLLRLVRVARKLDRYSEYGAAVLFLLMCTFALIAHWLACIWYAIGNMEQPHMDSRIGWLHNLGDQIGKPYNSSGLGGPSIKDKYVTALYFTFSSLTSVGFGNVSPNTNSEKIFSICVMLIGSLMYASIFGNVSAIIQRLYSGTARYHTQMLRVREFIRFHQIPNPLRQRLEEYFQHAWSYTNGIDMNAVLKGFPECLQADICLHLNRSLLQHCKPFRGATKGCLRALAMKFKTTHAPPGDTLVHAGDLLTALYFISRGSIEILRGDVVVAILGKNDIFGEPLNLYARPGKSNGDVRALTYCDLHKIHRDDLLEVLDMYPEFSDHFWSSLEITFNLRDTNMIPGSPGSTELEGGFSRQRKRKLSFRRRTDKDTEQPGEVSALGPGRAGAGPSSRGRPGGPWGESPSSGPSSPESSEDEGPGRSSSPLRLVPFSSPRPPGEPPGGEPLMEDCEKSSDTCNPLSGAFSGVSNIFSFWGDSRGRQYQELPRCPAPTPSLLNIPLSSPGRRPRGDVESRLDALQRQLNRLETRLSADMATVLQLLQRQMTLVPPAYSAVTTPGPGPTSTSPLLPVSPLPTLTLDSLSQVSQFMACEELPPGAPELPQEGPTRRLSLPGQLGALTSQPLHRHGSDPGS

Structure (SMILES) | hERG current change (%, negative = inhibition) at 10uM
COc1ccc(-c2nc3c(s2)CN(S(C)(=O)=O)CC3)cc1OC | 15.2%
O=C(OCC(=O)N1CCN(c2ccccc2)CC1)c1ccc(Cl)cc1[N+](=O)[O-] | -63.6%
C/C(NC(=O)c1ccccc1F)=C1\C(=O)C[C@@H]2[C@H]1C2(C)C | -14.4%
COc1ccc(NCc2nn(CC(=O)c3ccc(Br)cc3)c3[n+]2CCCCC3)cc1.[Br-] | 10.1%
CCc1ccc(NC(=O)C2CCCN2S(=O)(=O)c2ccc3c(c2)C(C)(C)C(=O)N3C)cc1 (stereo not shown) | -51%
O=C(c1ccc(Cl)cc1)N1CCCCC(Cl)C1=O (stereo not shown) | 7.57%
COc1ccc(CNC(=O)CN2CCC(n3nnc4cc(F)ccc43)CC2)cc1 | -68%
COc1ccc(-n2nc(C(=O)NCC(=O)NCCCN3CC(C)CC(C)C3)c3ccccc3c2=O)cc1OC (stereo not shown) | -34%
COc1ccc(NCc2nnc(SCC(=O)Nc3nc(-c4ccccc4)cs3)n2-c2ccccc2)cc1 | 13%
OC1CCN(c2c3c(nc4cc(-c5ccc(F)cc5)nn24)CCC3)CC1 | -7.45%
C#Cc1ccc([C@@H]2C=C(C(=O)NC3CC3)O[C@H](OCC)[C@H]2CCCO)cc1 | -35.2%
Cc1ccccc1-n1c(-c2ccc(Br)o2)n[nH]c1=S | 13.5%
N#CCC(=O)Nc1ccc(C(=O)N2CCN(c3ccccn3)CC2)cc1 | 18.4%
Cc1ccc2[nH]c3c(=O)n(CC(=O)Nc4ccccc4N4CCN(C)CC4)ncc3c2c1 | -5.73%
CCOC(=O)N1CCC(NC(=O)CS(=O)(=O)Cc2nc(-c3ccc(OC)cc3)oc2C)CC1 | 13.3%
Cc1cc(C)c(NC(=S)NCC2CCN(C(C)c3ccccc3)C2)c(C)c1 (stereo not shown) | -22.4%
Cc1cc(N2CCN(c3ccccn3)CC2)n2nc(C)nc2n1 | -51.4%
O=C1c2ccccc2N2C(=O)c3ccccc3C2N1Cc1ccccc1 (stereo not shown) | -57.9%
CN(C)CCCn1c(=O)n(CCc2ccccc2)c(=O)c2c3c(sc21)CCCCC3 | -70.4%
CN1CCC(=O)N([C@H](CSc2ccc(Br)cc2)c2ccccc2)CC1 | -83.7%
O=C(N/N=C/c1ccccc1C(=O)O)c1ccncc1 | 18.3%
COc1ccc(CCNC(=O)c2cc3c(=O)n4ccccc4nc3n(CCCN3CCOCC3)c2=N)cc1 | -79%

Structure (SMILES) | hERG current change (%, negative = inhibition) at 10uM
C=CCc1ccc(OCc2ccc(C(=O)OC)o2)c(OC)c1 | -12.1%
N#Cc1cccc(Nc2c3c(nc4ccccc24)CCCC3)c1 | -74.8%
COc1ccc(OCC(=O)Nc2ccccc2OC(F)F)cc1 | -22.2%
COc1ccc(-n2nc([N+](=O)[O-])c(=NC3CCN(Cc4ccccc4)CC3)n2O)cc1 | -39.8%
C/C=C(\C)C(=O)NCCN1C2=NC[C@H](Cc3ccc(O)cc3)N2C[C@@H]1Cc1ccc(OC)cc1 | -2.89%
Cc1cc(C)n2nc(C(=O)Nc3ccc(S(=O)(=O)N(C)C)cc3)nc2n1 | -2.93%
O=C(O)CCCN1C(=O)c2ccc(Oc3cccc([N+](=O)[O-])c3)cc2C1=O | 17.6%
Cn1c(SCC(=O)Nc2ccccc2[N+](=O)[O-])nnc1C(F)(F)F | -3.31%
Cc1ccc2[nH]c(=O)c(CN(CCCN3CCOCC3)C(=O)NC3CCCCC3)cc2c1 | -25.7%
COc1ccc(C2c3ccc(O)cc3Oc3ncn4nc(-c5ccco5)nc4c32)cc1OC (stereo not shown) | 22.8%
Cc1ccc(SCC(=O)NCCCN2CCOCC2)cc1 | 15%
COc1ccc(-n2nnc3c(SCC(=O)N4CCCc5ccccc54)ncnc32)cc1 | 13.6%
CCCN(CC1CC1)C(=O)COC(=O)c1oc2ccc(OCC)cc2c1C | -27.8%
CCCC1=NN(C(=O)Cc2ccc(OC)c(OC)c2)C(O)(C(F)(F)F)C1 (stereo not shown) | 0.733%
Nc1nc(N)nc(-c2cc(O)ccc2O)n1 | 10.3%
O=C(NCc1ccccc1)c1cc(-c2ccncc2)nc2ccccc12 | -34%
CC(=O)c1cccc(CN2CCN(CCC(C)C)C(CCO)C2)c1 (stereo not shown) | -29%
Cc1cc(OCC(=O)OCC(=O)Nc2cc(C(F)(F)F)ccc2N2CCOCC2)ccc1Cl | 11.1%
CCn1cc(/C=C/C(=O)Nc2ccn(Cc3c(F)c(F)cc(F)c3F)n2)cn1 | -14.9%
O=C(Nc1cccnc1)Nc1cc(Cl)cc(Cl)c1 | 6.81%
Cc1cccc(C)c1NC(=O)C(NC=O)c1ccc(Cl)cc1 (stereo not shown) | 0.758%
